Assay results taken from ChEMBL document CHEMBL2218924, “A broad activity screen in support of a chemogenomic map for kinase signalling research and drug discovery” (Biochem J, 2013).

Legend:
[1] = target: T1, Serine/threonine-protein kinase 17A (Homo sapiens) (UniProt Q9UEE5); details: at 10 µM
T1 sequence (whole entry): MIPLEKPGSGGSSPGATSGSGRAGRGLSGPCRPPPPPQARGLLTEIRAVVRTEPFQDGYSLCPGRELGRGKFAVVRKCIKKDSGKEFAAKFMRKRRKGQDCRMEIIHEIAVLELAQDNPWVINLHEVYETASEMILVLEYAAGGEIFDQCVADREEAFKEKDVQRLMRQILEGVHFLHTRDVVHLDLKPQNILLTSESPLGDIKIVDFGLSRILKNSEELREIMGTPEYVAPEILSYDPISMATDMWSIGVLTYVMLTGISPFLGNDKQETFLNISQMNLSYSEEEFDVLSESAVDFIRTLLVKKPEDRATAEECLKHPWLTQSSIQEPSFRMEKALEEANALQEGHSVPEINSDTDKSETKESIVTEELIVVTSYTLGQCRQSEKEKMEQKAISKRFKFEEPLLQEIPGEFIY

[2] = target: T2, Dual specificity tyrosine-phosphorylation-regulated kinase 2 (Homo sapiens) (UniProt Q92630); details: at 10 µM
T2 sequence (whole entry): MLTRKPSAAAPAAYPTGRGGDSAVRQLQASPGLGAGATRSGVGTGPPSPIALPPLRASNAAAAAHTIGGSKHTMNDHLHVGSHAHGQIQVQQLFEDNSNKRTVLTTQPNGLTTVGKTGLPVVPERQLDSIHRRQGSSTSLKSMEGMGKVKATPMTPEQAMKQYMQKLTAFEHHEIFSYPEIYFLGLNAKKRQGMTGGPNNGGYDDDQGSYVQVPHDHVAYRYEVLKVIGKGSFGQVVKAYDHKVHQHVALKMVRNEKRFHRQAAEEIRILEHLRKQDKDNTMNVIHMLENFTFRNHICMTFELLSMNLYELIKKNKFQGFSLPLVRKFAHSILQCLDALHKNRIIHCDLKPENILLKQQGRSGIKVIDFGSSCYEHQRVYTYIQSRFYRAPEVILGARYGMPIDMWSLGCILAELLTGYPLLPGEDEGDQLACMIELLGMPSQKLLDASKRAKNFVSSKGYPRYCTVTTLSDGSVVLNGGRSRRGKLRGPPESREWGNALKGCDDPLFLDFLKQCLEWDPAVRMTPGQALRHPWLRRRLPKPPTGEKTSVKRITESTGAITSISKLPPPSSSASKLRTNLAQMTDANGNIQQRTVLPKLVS

[3] = target: T3, Ephrin type-A receptor 1 (Homo sapiens) (UniProt P21709); details: at 1 µM
T3 sequence (whole entry): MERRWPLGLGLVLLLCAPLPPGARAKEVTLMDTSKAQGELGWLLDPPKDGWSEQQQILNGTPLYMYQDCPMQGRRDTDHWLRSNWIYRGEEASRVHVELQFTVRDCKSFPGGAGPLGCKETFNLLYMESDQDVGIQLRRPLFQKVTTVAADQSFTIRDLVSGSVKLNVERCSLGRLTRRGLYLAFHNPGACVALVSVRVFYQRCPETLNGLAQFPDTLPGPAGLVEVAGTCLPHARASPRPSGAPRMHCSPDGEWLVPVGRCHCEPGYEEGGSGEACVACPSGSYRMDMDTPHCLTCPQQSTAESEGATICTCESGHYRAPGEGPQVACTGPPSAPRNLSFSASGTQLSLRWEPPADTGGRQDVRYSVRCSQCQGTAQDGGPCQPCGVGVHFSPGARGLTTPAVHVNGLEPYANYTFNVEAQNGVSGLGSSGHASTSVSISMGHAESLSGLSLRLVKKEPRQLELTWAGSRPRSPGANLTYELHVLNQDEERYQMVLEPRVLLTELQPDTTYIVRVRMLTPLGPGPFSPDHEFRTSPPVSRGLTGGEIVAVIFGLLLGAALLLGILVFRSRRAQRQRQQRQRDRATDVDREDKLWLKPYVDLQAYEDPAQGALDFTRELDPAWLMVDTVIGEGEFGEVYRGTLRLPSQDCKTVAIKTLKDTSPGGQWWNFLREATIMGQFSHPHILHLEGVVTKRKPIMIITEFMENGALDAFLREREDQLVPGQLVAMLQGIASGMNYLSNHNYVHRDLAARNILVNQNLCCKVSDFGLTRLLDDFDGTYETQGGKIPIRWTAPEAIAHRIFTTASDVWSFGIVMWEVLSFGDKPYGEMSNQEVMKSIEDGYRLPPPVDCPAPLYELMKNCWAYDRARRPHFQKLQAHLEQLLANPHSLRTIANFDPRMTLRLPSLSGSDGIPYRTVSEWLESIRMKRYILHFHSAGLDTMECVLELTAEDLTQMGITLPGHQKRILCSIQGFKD

[4] = target: T3, Ephrin type-A receptor 1 (Homo sapiens); details: at 10 µM
[5] = target: Ephrin type-A receptor 2 (Homo sapiens) (UniProt P29317); details: at 1 µM
[6] = target: Ephrin type-A receptor 2 (Homo sapiens) (UniProt P29317); details: at 10 µM
[7] = target: T4, Ephrin type-A receptor 3 (Homo sapiens) (UniProt P29320); details: at 1 µM
T4 sequence (whole entry): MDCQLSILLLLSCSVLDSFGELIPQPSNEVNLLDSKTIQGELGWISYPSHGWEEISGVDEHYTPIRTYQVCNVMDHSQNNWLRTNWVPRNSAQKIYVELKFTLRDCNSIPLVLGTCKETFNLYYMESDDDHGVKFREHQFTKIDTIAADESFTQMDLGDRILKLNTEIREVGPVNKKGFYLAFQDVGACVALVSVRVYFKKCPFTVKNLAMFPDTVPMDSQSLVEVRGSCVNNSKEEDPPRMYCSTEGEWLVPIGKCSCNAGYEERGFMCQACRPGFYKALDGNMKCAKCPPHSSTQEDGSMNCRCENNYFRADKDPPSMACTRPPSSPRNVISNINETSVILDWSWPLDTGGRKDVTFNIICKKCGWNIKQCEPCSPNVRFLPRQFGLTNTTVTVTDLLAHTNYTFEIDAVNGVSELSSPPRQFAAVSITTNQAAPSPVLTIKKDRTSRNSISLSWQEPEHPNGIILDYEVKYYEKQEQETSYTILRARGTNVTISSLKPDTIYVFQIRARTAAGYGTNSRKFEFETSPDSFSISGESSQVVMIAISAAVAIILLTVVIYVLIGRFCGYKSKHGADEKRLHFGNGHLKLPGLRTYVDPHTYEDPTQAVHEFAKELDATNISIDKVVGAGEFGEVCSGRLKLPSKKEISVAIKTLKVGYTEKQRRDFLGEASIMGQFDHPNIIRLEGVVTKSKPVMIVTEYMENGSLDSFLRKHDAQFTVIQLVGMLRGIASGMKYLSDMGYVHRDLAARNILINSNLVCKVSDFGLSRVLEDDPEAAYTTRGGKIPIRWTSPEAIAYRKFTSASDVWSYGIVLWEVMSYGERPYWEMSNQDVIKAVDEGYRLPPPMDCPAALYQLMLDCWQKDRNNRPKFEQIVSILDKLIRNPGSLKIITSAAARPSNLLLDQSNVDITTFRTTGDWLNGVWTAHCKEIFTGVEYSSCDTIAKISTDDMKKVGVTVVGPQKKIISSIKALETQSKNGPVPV

[8] = target: T4, Ephrin type-A receptor 3 (Homo sapiens); details: at 10 µM
[9] = target: Ephrin type-A receptor 4 (Homo sapiens) (UniProt P54764); details: at 10 µM
[10] = target: Ephrin type-A receptor 5 (Homo sapiens) (UniProt P54756); details: at 10 µM
[11] = target: Ephrin type-A receptor 7 (Homo sapiens) (UniProt Q15375); details: at 1 µM
[12] = target: Ephrin type-A receptor 7 (Homo sapiens) (UniProt Q15375); details: at 10 µM
[13] = target: T5, Ephrin type-A receptor 8 (Homo sapiens) (UniProt P29322); details: at 10 µM
T5 sequence (whole entry): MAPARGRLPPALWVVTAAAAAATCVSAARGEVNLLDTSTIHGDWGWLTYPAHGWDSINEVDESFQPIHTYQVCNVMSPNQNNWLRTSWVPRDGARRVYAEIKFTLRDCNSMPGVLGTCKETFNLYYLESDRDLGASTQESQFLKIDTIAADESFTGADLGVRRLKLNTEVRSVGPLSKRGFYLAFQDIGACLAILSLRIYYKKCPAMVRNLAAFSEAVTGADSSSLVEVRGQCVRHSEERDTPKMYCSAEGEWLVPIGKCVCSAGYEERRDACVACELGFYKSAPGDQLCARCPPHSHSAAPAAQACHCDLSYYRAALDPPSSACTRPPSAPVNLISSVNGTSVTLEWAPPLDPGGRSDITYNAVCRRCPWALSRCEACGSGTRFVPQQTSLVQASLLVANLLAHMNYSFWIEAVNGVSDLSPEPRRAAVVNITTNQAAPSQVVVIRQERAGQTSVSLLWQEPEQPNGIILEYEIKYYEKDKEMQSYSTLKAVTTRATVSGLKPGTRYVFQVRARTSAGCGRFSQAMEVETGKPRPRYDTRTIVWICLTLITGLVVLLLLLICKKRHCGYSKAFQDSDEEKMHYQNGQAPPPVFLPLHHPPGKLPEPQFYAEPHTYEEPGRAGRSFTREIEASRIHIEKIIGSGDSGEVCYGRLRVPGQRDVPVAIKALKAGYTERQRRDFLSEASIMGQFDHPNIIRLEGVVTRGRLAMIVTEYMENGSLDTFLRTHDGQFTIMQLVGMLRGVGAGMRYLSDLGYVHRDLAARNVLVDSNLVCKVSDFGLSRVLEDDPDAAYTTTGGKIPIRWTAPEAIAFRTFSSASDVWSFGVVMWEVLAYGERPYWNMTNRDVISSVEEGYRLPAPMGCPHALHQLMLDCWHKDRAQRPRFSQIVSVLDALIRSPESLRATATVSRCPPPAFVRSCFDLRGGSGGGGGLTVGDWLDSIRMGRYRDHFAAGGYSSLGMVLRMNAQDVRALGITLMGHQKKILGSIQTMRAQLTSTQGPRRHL

[14] = target: T5, Ephrin type-A receptor 8 (Homo sapiens); details: at 1 µM
[15] = target: T6, Ephrin type-B receptor 1 (Homo sapiens) (UniProt P54762); details: at 1 µM
T6 sequence (whole entry): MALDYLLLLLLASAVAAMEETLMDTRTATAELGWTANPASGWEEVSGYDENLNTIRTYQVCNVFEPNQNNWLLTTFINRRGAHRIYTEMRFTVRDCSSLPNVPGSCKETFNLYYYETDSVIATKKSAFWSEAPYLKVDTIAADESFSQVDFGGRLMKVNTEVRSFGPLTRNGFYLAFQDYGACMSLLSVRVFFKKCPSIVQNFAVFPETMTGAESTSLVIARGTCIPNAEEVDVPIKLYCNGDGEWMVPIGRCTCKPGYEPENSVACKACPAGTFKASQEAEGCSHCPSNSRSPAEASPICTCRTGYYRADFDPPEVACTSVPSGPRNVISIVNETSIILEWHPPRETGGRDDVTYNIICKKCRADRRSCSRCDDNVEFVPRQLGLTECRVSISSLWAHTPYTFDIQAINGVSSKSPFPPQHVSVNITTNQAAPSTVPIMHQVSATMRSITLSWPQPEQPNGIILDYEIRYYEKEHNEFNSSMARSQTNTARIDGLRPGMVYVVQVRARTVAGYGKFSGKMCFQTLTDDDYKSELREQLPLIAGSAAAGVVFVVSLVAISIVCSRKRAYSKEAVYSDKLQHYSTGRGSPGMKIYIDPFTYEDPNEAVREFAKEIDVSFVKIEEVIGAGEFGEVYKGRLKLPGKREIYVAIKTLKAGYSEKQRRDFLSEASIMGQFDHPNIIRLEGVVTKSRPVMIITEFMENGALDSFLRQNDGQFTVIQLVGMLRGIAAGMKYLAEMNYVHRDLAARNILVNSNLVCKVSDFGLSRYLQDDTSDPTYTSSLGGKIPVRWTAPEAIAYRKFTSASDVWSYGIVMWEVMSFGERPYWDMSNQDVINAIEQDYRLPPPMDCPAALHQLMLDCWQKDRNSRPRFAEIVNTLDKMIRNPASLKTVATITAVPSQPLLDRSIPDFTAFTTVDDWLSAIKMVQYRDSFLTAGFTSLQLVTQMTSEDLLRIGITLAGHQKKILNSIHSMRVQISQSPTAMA

[16] = target: T2, Dual specificity tyrosine-phosphorylation-regulated kinase 2 (Homo sapiens); details: at 1 µM
[17] = target: Ephrin type-A receptor 5 (Homo sapiens) (UniProt P54756); details: at 1 µM
[18] = target: Ephrin type-A receptor 4 (Homo sapiens) (UniProt P54764); details: at 1 µM

Chain of Ephrin type-A receptor 5 (Homo sapiens) (P54756 whole entry): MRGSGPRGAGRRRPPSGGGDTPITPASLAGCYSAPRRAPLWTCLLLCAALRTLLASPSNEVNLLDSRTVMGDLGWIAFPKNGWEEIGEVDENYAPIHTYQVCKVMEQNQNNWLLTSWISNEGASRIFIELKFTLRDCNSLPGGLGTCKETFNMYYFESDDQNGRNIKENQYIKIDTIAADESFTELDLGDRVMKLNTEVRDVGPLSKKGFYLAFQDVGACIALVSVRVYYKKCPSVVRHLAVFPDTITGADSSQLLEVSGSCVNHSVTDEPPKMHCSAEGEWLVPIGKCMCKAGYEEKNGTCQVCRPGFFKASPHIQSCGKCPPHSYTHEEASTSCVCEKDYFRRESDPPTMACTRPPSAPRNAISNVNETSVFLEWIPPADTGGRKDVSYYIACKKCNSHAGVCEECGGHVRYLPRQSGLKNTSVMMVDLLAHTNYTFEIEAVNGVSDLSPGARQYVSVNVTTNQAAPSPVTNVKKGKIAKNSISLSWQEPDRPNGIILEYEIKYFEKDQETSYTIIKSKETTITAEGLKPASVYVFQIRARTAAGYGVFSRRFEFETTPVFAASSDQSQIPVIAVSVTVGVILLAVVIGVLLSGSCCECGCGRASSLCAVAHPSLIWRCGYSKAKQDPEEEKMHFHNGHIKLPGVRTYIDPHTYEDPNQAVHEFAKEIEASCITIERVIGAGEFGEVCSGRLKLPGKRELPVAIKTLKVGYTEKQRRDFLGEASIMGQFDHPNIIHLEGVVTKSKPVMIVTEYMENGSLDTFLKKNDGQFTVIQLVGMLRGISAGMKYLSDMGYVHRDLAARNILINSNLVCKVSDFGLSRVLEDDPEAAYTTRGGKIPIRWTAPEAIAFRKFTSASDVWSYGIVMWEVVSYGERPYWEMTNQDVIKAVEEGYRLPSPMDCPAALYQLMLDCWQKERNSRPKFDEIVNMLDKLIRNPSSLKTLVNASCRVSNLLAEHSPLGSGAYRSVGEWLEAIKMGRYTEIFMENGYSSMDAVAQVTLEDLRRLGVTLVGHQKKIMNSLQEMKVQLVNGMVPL
Chain of Ephrin type-A receptor 2 (Homo sapiens) (P29317 whole entry): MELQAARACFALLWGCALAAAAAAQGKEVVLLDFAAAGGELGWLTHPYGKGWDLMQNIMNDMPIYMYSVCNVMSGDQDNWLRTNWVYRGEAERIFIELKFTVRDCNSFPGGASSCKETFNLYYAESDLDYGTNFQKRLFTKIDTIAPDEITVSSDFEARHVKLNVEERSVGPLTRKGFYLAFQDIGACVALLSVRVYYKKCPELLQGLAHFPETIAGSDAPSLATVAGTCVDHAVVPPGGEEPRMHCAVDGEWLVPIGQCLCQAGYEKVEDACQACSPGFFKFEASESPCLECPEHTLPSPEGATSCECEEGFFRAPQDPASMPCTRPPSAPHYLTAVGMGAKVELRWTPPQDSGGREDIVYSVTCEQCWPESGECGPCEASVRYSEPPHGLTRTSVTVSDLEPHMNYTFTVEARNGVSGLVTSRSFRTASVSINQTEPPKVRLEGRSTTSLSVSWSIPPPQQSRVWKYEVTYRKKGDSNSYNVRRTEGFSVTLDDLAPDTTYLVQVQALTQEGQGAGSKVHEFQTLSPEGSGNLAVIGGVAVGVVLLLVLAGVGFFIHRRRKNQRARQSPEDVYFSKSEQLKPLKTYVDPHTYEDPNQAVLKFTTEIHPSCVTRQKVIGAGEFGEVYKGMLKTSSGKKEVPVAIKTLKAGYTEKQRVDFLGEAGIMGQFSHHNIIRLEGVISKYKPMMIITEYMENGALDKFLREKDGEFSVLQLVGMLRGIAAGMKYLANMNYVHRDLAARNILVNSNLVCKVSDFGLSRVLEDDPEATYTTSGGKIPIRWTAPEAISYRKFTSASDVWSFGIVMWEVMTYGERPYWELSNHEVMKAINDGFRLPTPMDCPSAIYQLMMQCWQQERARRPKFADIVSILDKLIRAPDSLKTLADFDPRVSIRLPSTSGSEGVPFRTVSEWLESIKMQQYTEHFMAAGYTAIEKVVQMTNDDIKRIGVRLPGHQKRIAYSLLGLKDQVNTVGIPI
Chain of Ephrin type-A receptor 7 (Homo sapiens) (Q15375 28-998 limits assumed): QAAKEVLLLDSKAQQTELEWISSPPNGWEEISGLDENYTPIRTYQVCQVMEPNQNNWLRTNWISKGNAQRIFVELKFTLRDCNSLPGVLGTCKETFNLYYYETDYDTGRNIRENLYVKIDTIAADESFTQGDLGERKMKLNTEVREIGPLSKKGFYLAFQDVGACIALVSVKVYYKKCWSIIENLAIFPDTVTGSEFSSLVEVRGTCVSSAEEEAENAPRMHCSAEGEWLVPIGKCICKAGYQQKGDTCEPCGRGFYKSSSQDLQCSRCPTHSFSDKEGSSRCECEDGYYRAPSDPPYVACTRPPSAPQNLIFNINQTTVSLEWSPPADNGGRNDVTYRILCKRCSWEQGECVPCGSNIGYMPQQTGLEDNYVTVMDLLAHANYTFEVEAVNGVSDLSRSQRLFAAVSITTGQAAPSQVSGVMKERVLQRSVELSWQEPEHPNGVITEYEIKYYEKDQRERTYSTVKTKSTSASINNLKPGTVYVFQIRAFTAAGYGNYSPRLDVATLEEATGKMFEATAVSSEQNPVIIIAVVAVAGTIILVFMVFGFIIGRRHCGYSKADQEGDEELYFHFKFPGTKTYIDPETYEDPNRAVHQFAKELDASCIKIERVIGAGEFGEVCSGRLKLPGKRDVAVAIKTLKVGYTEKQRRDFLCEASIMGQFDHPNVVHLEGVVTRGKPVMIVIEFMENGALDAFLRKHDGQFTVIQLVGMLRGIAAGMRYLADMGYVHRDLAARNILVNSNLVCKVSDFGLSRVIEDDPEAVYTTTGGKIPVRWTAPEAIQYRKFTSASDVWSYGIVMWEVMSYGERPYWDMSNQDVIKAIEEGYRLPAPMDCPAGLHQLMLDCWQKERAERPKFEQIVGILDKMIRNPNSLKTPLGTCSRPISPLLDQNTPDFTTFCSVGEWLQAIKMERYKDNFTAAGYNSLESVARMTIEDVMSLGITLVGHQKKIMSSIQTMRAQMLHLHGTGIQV
Chain of Ephrin type-A receptor 4 (Homo sapiens) (P54764 whole entry): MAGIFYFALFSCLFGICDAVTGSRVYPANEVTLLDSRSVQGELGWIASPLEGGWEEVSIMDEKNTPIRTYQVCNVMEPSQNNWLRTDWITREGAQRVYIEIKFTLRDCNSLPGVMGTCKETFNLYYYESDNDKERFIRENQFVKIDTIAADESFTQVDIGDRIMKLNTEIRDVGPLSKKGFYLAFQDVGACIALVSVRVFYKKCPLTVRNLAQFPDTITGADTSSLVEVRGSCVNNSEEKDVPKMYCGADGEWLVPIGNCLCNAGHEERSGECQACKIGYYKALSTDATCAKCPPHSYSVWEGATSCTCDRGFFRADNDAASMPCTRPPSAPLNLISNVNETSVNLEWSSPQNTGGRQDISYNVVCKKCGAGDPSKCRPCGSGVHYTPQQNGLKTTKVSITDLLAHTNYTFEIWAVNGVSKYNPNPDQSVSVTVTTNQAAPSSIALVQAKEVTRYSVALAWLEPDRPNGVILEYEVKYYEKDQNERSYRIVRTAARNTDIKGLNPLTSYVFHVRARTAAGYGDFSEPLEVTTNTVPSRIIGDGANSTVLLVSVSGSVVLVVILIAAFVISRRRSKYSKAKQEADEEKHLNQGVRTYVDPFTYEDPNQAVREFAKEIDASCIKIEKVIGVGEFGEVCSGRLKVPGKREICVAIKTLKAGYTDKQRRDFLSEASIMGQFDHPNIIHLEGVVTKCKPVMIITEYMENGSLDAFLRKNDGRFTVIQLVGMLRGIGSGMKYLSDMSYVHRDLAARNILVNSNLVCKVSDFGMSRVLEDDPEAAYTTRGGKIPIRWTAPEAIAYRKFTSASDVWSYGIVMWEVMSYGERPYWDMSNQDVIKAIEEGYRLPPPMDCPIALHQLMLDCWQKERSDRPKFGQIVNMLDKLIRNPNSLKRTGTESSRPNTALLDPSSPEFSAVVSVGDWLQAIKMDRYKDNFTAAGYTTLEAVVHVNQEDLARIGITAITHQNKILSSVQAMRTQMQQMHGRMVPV

Row | SMILES | residual activity [1] [%] | residual activity [2] [%] | residual activity [3] [%] | residual activity [4] [%] | residual activity [5] [%] | residual activity [6] [%] | residual activity [7] [%] | residual activity [8] [%] | residual activity [9] [%] | residual activity [10] [%] | residual activity [11] [%] | residual activity [12] [%] | residual activity [13] [%] | residual activity [14] [%] | residual activity [15] [%] | residual activity [16] [%] | residual activity [17] [%] | residual activity [18] [%]
1 | Cc1cc(Nc2nc(-c3ccccc3)nc3ccccc23)n[nH]1 | 14 | 41 | 36 | 18 | 75 | 43 | 54 | 8 | 73 | 33 | 50 | 6 | 68 | – | – | – | – | –
2 | CCN(CC)C(=O)c1ccc(Nc2nc(OCC3CCCCC3)c3nc[nH]c3n2)cc1 | 4 | – | 60 | 8 | 77 | 42 | – | 60 | 73 | – | 71 | 7 | 64 | 97 | 68 | – | – | –
3 | c1ccc(-c2n[nH]cc2-c2ccnc3ccccc23)nc1 | – | 104 | 90 | 90 | 102 | 95 | 99 | 78 | 103 | 103 | 94 | 91 | 97 | 95 | 104 | 89 | 109 | –
4 | O=c1cc(-c2cccc3c2Sc2ccccc2S3)oc(N2CCOCC2)c1 | 93 | 95 | 105 | 94 | 100 | 82 | 100 | 94 | 104 | 88 | 97 | 98 | 111 | 108 | 97 | 101 | 113 | 106
